Test system: RIVA
Experiment: growth inhibition by drug plus 177Lu-lilotomab satetraxetan (1 - RLU/untreated control) (fraction); higher = stronger inhibition
Details: 177Lu-lilotomab satetraxetan 0.5 ug/ml
Protocol: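 RIVA (RI-1) ABC-DLBCL cells were pretreated or not for 18 h with 0.5 ug/ml 177Lu-lilotomab satetraxetan (600 MBq/mg), washed and seeded (3000 cells/well) on 384-well plates pre-printed with the Selleck Cambridge Cancer Compound library. Viability was read by RealTime-Glo luminescence on days 3-6 after seeding. Effect = 1 - RLU/mean RLU of the 48 untreated no-drug control wells per plate; Bliss score = (M-E)/(1-Fa).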

Row | Structure (SMILES) | growth inhibition by drug plus 177Lu-lilotomab satetraxetan (10 nM, time (day): 3) | growth inhibition by drug plus 177Lu-lilotomab satetraxetan (10 nM, time (day): 4) | growth inhibition by drug plus 177Lu-lilotomab satetraxetan (10 nM, time (day): 5) | growth inhibition by drug plus 177Lu-lilotomab satetraxetan (10 nM, time (day): 6) | growth inhibition by drug plus 177Lu-lilotomab satetraxetan (100 nM, time (day): 3) | growth inhibition by drug plus 177Lu-lilotomab satetraxetan (100 nM, time (day): 4) | growth inhibition by drug plus 177Lu-lilotomab satetraxetan (100 nM, time (day): 5) | growth inhibition by drug plus 177Lu-lilotomab satetraxetan (100 nM, time (day): 6)
1 | Cc1nn(-c2ccccc2)c(C)c1C=NN1CCN(Cc2ccccc2)CC1 | 0.275 | 0.414 | 0.437 | 0.459 | 0.295 | 0.4 | 0.397 | 0.389
2 | CC(c1cc2ccccc2s1)N(O)C(N)=O (stereo not given) [Zileuton] | 0.389 | 0.507 | 0.537 | 0.547 | 0.4 | 0.496 | 0.496 | 0.482
3 | CC[C@@H]1C(=O)N(C)c2cnc(Nc3ccc(C(=O)N[C@H]4CC[C@H](N5CCN(CC6CC6)CC5)CC4)cc3OC)nc2N1C(C)C [BI6727 (Volasertib)] | 0.631 | 0.702 | 0.726 | 0.726 | 0.939 | 0.964 | 0.975 | 0.981
4 | CCn1c(-c2nonc2N)nc2cnc(Oc3cccc(NC(=O)c4ccc(OCCN5CCOCC5)cc4)c3)cc21 | 0.46 | 0.522 | 0.558 | 0.578 | 0.439 | 0.515 | 0.547 | 0.569
5 | O=C(Nc1ccc(OC(F)(F)F)cc1)c1sccc1NCc1ccnc2ccccc12 | 0.534 | 0.568 | 0.593 | 0.603 | 0.0922 | 0.306 | 0.33 | 0.355
